# Data published in the supplement of paper PMC8728848.
# This excerpt belongs to a sample that is enriched for the strongest signals.
# B1: CpGal16 (Clavelina picta) (protein)
# chain: MAKMITNYVGKRIECIMVATDMMSTVFSLASATGDLPFYINFRQRENSIVMNTRVHGKWQYEKSQSSGGMNFYEPFRLVVEVRPSVFKVTVSTMGEEDGITFNLQYSQITIKPDEIVAMHLGYCNLRSELLVTDL
# Key:
# Test in all cases: glycan array binding signal (z-score within array); higher = stronger binding
# Conditions in all cases: glycan notation: IUPAC condensed, linker removed
# Fuc(a1-2)Gal(b1-3)GlcNAc = target: Fuc(a1-2)Gal(b1-3)GlcNAc
# Outline: (§1)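 Glycan array data were curated from 3228 arrays in the Consortium for Functional Glycomics database and kept only where the protein sequence was available. Glycan names were converted to IUPAC-condensed notation, and columns mapping to the same glycan were averaged. The binding signal is a within-array Z-score, averaged across arrays of the same protein sequence at different concentrations or buffers and across linkers. Negative Z-scores can be read as non-binding.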
# [1] = target: Fuc(a1-2)Gal(b1-3)GlcNAc(b1-3)Gal(b1-4)Glc
# Outline: as §1
# [2] = target: Fuc(a1-2)Gal(b1-3)GlcNAc(b1-3)[Gal(b1-4)GlcNAc(b1-6)]Gal(b1-4)Glc
# Outline: as §1
# [3] = target: Fuc(a1-2)Gal(b1-3)[Fuc(a1-4)]GlcNAc(b1-2)Man(a1-3)[Fuc(a1-2)Gal(b1-3)[Fuc(a1-4)]GlcNAc(b1-2)Man(a1-6)]Man(b1-4)GlcNAc(b1-4)[Fuc(a1-6)]GlcNAc(b1-4)[Fuc(a1-6)]GlcNAc
# Outline: as §1
# [4] = target: Fuc(a1-2)Gal(b1-3)[Fuc(a1-4)]GlcNAc(b1-3)[Fuc(a1-3)[Gal(b1-4)]GlcNAc(b1-6)]Gal(b1-4)Glc
# Outline: as §1
# Fuc(a1-2)Gal(b1-4)Glc6S = target: Fuc(a1-2)Gal(b1-4)Glc6S
# Outline: as §1
# [5] = target: Fuc(a1-2)[Gal(a1-3)]Gal(b1-4)GlcNAc
# Outline: as §1
# [6] = target: Fuc(a1-2)[Gal(a1-3)]Gal(b1-4)[Fuc(a1-3)]GlcNAc
# Outline: as §1
# [7] = target: Fuc(a1-2)[GalNAc(a1-3)]Gal(b1-3)GlcNAc(b1-6)GalNAc
# Outline: as §1
# [8] = target: Fuc(a1-2)[GalNAc(a1-3)]Gal(b1-4)GlcNAc(b1-2)Man(a1-3)[Fuc(a1-2)[GalNAc(a1-3)]Gal(b1-4)GlcNAc(b1-2)Man(a1-6)]Man(b1-4)GlcNAc(b1-4)[Fuc(a1-6)]GlcNAc
# Outline: as §1
# [9] = target: Fuc(a1-2)[GalNAc(a1-3)]Gal(b1-4)GlcNAc(b1-3)Gal(b1-4)GlcNAc
# Outline: as §1
# [10] = target: Fuc(a1-3)[Gal3S(b1-4)]GlcNAc6S
# Outline: as §1
# [11] = target: Gal(a1-3)Gal(b1-3)[Fuc(a1-4)]GlcNAc(b1-2)Man(a1-3)[Gal(a1-3)Gal(b1-3)[Fuc(a1-4)]GlcNAc(b1-2)Man(a1-6)]Man(b1-4)GlcNAc(b1-4)GlcNAc
# Outline: as §1
# Gal(b1-3)GlcNAc(b1-2)Man = target: Gal(b1-3)GlcNAc(b1-2)Man
# Outline: as §1
# [12] = target: Gal(b1-3)GlcNAc(b1-2)Man(a1-3)[GlcNAc(b1-4)][Gal(b1-3)GlcNAc(b1-2)Man(a1-6)]Man(b1-4)GlcNAc(b1-4)GlcNAc
# Outline: as §1
# [13] = target: Gal(b1-3)GlcNAc(b1-3)Gal(b1-4)GlcNAc(b1-2)Man(a1-3)[Gal(b1-3)GlcNAc(b1-3)Gal(b1-4)GlcNAc(b1-2)Man(a1-6)]Man(b1-4)GlcNAc(b1-4)GlcNAc
# Outline: as §1
# [14] = target: Gal(b1-3)GlcNAc(b1-3)Gal(b1-4)GlcNAc(b1-2)[Gal(b1-3)GlcNAc(b1-3)Gal(b1-4)GlcNAc(b1-6)]Man(a1-6)[Gal(b1-3)GlcNAc(b1-3)Gal(b1-4)GlcNAc(b1-2)Man(a1-3)]Man(b1-4)GlcNAc(b1-4)[Fuc(a1-6)]GlcNAc
# Outline: as §1
# [15] = target: Gal(b1-3)GlcNAc(b1-3)Gal(b1-4)GlcNAc(b1-3)Gal(b1-4)GlcNAc(b1-2)[Gal(b1-3)GlcNAc(b1-3)Gal(b1-4)GlcNAc(b1-3)Gal(b1-4)GlcNAc(b1-6)]Man(a1-6)[Gal(b1-3)GlcNAc(b1-3)Gal(b1-4)GlcNAc(b1-3)Gal(b1-4)GlcNAc(b1-2)Man(a1-3)]Man(b1-4)GlcNAc(b1-4)[Fuc(a1-6)]GlcNAc
# Outline: as §1
# [16] = target: Gal(b1-3)GlcNAc(b1-3)Gal(b1-4)[Fuc(a1-3)]GlcNAc(b1-6)[Gal(b1-3)GlcNAc(b1-3)]Gal(b1-4)Glc
# Outline: as §1
# [17] = target: Gal(b1-4)GlcNAc(b1-2)Man(a1-3)[GlcNAc(b1-4)][Gal(b1-4)GlcNAc(b1-2)Man(a1-6)]Man(b1-4)GlcNAc(b1-4)GlcNAc
# Outline: as §1
# [18] = target: Gal(b1-4)GlcNAc(b1-3)Gal(b1-4)GlcNAc(b1-3)Gal(b1-4)GlcNAc(b1-2)Man(a1-3)[Gal(b1-4)GlcNAc(b1-3)Gal(b1-4)GlcNAc(b1-3)Gal(b1-4)GlcNAc(b1-2)Man(a1-6)]Man(b1-4)GlcNAc(b1-4)[Fuc(a1-6)]GlcNAc
# Outline: as §1
# [19] = target: Gal(b1-4)GlcNAc(b1-3)Gal(b1-4)GlcNAc(b1-3)Gal(b1-4)GlcNAc(b1-2)[Gal(b1-4)GlcNAc(b1-3)Gal(b1-4)GlcNAc(b1-3)Gal(b1-4)GlcNAc(b1-6)]Man(a1-6)[Gal(b1-4)GlcNAc(b1-3)Gal(b1-4)GlcNAc(b1-3)Gal(b1-4)GlcNAc(b1-2)Man(a1-3)]Man(b1-4)GlcNAc(b1-4)[Fuc(a1-6)]GlcNAc
# Outline: as §1
# [20] = target: Gal(b1-4)GlcNAc(b1-3)Gal(b1-4)GlcNAc(b1-3)Gal(b1-4)GlcNAc(b1-3)Gal(b1-4)GlcNAc(b1-3)Gal(b1-4)GlcNAc(b1-2)Man(a1-3)[Gal(b1-4)GlcNAc(b1-3)Gal(b1-4)GlcNAc(b1-3)Gal(b1-4)GlcNAc(b1-3)Gal(b1-4)GlcNAc(b1-3)Gal(b1-4)GlcNAc(b1-2)Man(a1-6)]Man(b1-4)GlcNAc(b1-4)[Fuc(a1-6)]GlcNAc
# Outline: as §1
# [21] = target: Gal(b1-4)GlcNAc(b1-3)Gal(b1-4)GlcNAc(b1-3)GalNAc
# Outline: as §1
# Gal(b1-6)Gal = target: Gal(b1-6)Gal
# Outline: as §1
# [22] = target: Gal3S(b1-3)[Fuc(a1-4)]GlcNAc
# Outline: as §1
# Gal6S(b1-3)GlcNAc = target: Gal6S(b1-3)GlcNAc
# Outline: as §1
# Gal6S(b1-4)Glc6S = target: Gal6S(b1-4)Glc6S
# Outline: as §1
# GalNAc3S(b1-4)GlcNAc3S = target: GalNAc3S(b1-4)GlcNAc3S
# Outline: as §1
# [23] = target: GlcNAc(a1-3)Gal(b1-4)GlcNAc
# Outline: as §1
# [24] = target: GlcNAc(a1-4)Gal(b1-4)GalNAc
# Outline: as §1
# [25] = target: GlcNAc(a1-4)Gal(b1-4)GlcNAc(b1-3)Gal(b1-4)GlcNAc
# Outline: as §1
# [26] = target: GlcNAc(b1-3)Gal(b1-4)GlcNAc(b1-3)[GlcNAc(b1-3)Gal(b1-4)GlcNAc(b1-3)]GalNAc
# Outline: as §1
# [27] = target: GlcNAc(b1-4)GlcNAc(b1-4)GlcNAc(b1-4)GlcNAc(b1-4)GlcNAc
# Outline: as §1
# Kdn(a2-6)Gal(b1-4)GlcNAc = target: Kdn(a2-6)Gal(b1-4)GlcNAc
# Outline: as §1
# [28] = target: Man(a1-2)Man(a1-3)[Man(a1-2)Man(a1-6)]Man(a1-6)[Man(a1-2)Man(a1-2)Man(a1-3)]Man
# Outline: as §1
# [29] = target: Neu5Ac(a2-3)Gal(b1-3)[GlcNAc(b1-6)]GalNAc
# Outline: as §1
# [30] = target: Neu5Ac(a2-3)Gal(b1-3)[Neu5Ac(a2-6)]GlcNAc(b1-3)[Fuc(a1-3)[Gal(b1-4)]GlcNAc(b1-6)]Gal(b1-4)Glc
# Outline: as §1
# [31] = target: Neu5Ac(a2-3)Gal(b1-4)GlcNAc
# Outline: as §1
# [32] = target: Neu5Ac(a2-3)Gal(b1-4)GlcNAc(b1-6)[Neu5Ac(a2-3)Gal(b1-3)]GalNAc
# Outline: as §1
# [33] = target: Neu5Ac(a2-3)Gal(b1-4)[Fuc(a1-3)]GlcNAc(b1-6)[Gal(b1-3)]GalNAc
# Outline: as §1
# [34] = target: Neu5Ac(a2-6)Gal(b1-4)GlcNAc
# Outline: as §1
# [35] = target: Neu5Ac(a2-6)Gal(b1-4)GlcNAc(b1-2)Man(a1-3)[Man(a1-6)]Man(b1-4)GlcNAc(b1-4)GlcNAc
# Outline: as §1
# [36] = target: Neu5Ac(a2-6)Gal(b1-4)GlcNAc(b1-3)Gal(b1-4)[Fuc(a1-3)]GlcNAc(b1-3)Gal(b1-4)[Fuc(a1-3)]GlcNAc
# Outline: as §1
# [37] = target: Neu5Ac(a2-6)Gal(b1-4)GlcNAc6S
# Outline: as §1
# [38] = target: Neu5Ac(a2-6)GlcNAc(b1-4)GlcNAc(b1-4)GlcNAc
# Outline: as §1
# [39] = target: Neu5Ac(a2-8)Neu5Ac(a2-8)Neu5Ac
# Outline: as §1
binder,measurement,setting,value
B1,glycan array binding signal (z-score),Fuc(a1-2)Gal(b1-3)GlcNAc,2.93
same,glycan array binding signal (z-score),[1],3.11
same,glycan array binding signal (z-score),[2],2.79
same,glycan array binding signal (z-score),[3],-0.402
same,glycan array binding signal (z-score),[4],-0.394
same,glycan array binding signal (z-score),Fuc(a1-2)Gal(b1-4)Glc6S,3.43
same,glycan array binding signal (z-score),[5],-0.113
same,glycan array binding signal (z-score),[6],-0.434
same,glycan array binding signal (z-score),[7],3.13
same,glycan array binding signal (z-score),[8],0.044
same,glycan array binding signal (z-score),[9],2.86
same,glycan array binding signal (z-score),[10],-0.265
same,glycan array binding signal (z-score),[11],-0.202
same,glycan array binding signal (z-score),Gal(b1-3)GlcNAc(b1-2)Man,0.015
same,glycan array binding signal (z-score),[12],2.87
same,glycan array binding signal (z-score),[13],3.83
same,glycan array binding signal (z-score),[14],3.99
same,glycan array binding signal (z-score),[15],4.48
same,glycan array binding signal (z-score),[16],3.33
same,glycan array binding signal (z-score),[17],-0.358
same,glycan array binding signal (z-score),[18],0.953
same,glycan array binding signal (z-score),[19],1.44
same,glycan array binding signal (z-score),[20],1.28
same,glycan array binding signal (z-score),[21],-0.168
same,glycan array binding signal (z-score),Gal(b1-6)Gal,-0.407
same,glycan array binding signal (z-score),[22],-0.266
same,glycan array binding signal (z-score),Gal6S(b1-3)GlcNAc,-0.282
same,glycan array binding signal (z-score),Gal6S(b1-4)Glc6S,-0.12
same,glycan array binding signal (z-score),GalNAc3S(b1-4)GlcNAc3S,0.397
same,glycan array binding signal (z-score),[23],-0.249
same,glycan array binding signal (z-score),[24],-0.312
same,glycan array binding signal (z-score),[25],-0.32
same,glycan array binding signal (z-score),[26],-0.168
same,glycan array binding signal (z-score),[27],-0.348
same,glycan array binding signal (z-score),Kdn(a2-6)Gal(b1-4)GlcNAc,-0.352
same,glycan array binding signal (z-score),[28],-0.232
same,glycan array binding signal (z-score),[29],-0.388
same,glycan array binding signal (z-score),[30],-0.357
same,glycan array binding signal (z-score),[31],-0.378
same,glycan array binding signal (z-score),[32],-0.324
same,glycan array binding signal (z-score),[33],0.134
same,glycan array binding signal (z-score),[34],-0.456
same,glycan array binding signal (z-score),[35],-0.395
same,glycan array binding signal (z-score),[36],-0.419
same,glycan array binding signal (z-score),[37],-0.303
same,glycan array binding signal (z-score),[38],-0.261
same,glycan array binding signal (z-score),[39],-0.39
